Tau fluor counter – Counterscreen qHTS for Inhibitors of Tau Fibril Formation, Fluorescence Polarization. tau K18 P301L Alexa594 fluorescence, heparin fibrillization. Potency, µM (top dose mostly 57.7 µM), inactives show at the top dose activity change, negative = decrease. 280,000 compounds, 0.93% hits; note: potency is the fitted concentration of half-maximal effect; nearly all actives have a fitted effect of over 55% in size
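Human K18 P301L tau (15 uM unlabeled plus 0.24 uM Alexa 594-labeled, final) in 100 mM sodium acetate pH 7 was mixed with compound and 20 uM heparin and incubated 6 hr at 37 C.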
Tau fibril ThT – qHTS for Inhibitors of Tau Fibril Formation, Thioflavin T Binding. Microtubule-associated protein tau (Homo sapiens), P10636. recombinant tau K18 P301L, heparin-induced fibrillization, ThT fluorescence. Potency, µM (top dose mostly 57.4 µM), for inactives: top-dose activity, negative = inhibition, usual class: inhibitors. 270,000 compounds, 2.1% hits. AID 1460, 2008; note: potency is the fitted concentration of half-maximal effect; nearly all actives have a fitted effect of over 55% in size
Target sequence (P10636 561-689 P618L limits assumed): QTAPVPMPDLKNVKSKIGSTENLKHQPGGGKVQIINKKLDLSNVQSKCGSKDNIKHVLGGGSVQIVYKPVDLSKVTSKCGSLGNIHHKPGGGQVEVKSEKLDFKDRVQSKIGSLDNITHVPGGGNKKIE
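Fibril formation assay: tau K18 P301L at 15 uM with trace Alexa 594 label, heparin inducer 20 uM, pH 7 sodium acetate buffer, 37 C for 6 hr; endpoint ThT signal.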
USP1 inh – Inhibitors of USP1/UAF1: Primary Screen. AID 743255, 2014. recombinant USP1/UAF1, Ub-Rhodamine cleavage fluorescence. Potency, µM (top dose mostly 57.1 µM), for the others: at the highest dose activity change, negative = inhibition, hits mostly inhibitors. 390,000 compounds, 0.23% hits. Ubiquitin carboxyl-terminal hydrolase 1 (Homo sapiens), O94782; note: potency is the fitted concentration of half-maximal effect; nearly all actives have a fitted effect of over 60% in size
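Step one: compound is pinned into 1nM USP1/UAF1 in HEPES pH 7.8 buffer with TCEP. Step two: 15 min room-temperature incubation. Step three: Ub-Rho (150nM final) starts cleavage, tracked by fluorescence over six one-minute reads.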
FBPA coupling cs – qHTS Assay for Inhibitors of Fructose-1,6-bisphosphate Aldolase from Giardia Lamblia: Coupling assay counterscreen. AID 2472, 2010. activity change, negative = inhibition, % at 58.2 µM, hits read low. coupling enzyme system counterscreen, AmpLite Red fluorescence. 290,000 compounds, 0.67% hits; in the data active = activity change below about -30%
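Compounds tested against the coupling enzymes alone at 57.5 uM final; readout was AmpLite Red fluorescence (525/598 nm) after 20 min at RT.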
Tau fibril FP – qHTS for Inhibitors of Tau Fibril Formation, Fluorescence Polarization | Microtubule-associated protein tau (Homo sapiens), P10636 | K18 P301L tau heparin fibrillization, Alexa594 FP, 6 h | Potency, µM (top dose mostly 57.7 µM), without a hit: at the top dose activity, negative = inhibition, actives largely listed as inhibitors | 280,000 compounds, 0.39% hits | AID 1468, 2008; note: potency is the fitted concentration of half-maximal effect; nearly all actives have a fitted effect of over 55% in size
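K18 P301L tau (15 uM unlabeled/0.24 uM Alexa 594-labeled, final) + compound + heparin 20 uM final; 100 mM NaOAc pH 7; 6 hr 37 C; ThT 30 uM final added, 1 hr RT; FP ex 555/em 632 nm.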
Numbers without * were called inactive; u = inconclusive; x = no result shown; ! = not active in a repeat; [ ] = remark or other dose. Rows were chosen to be rich in hits. Some 2.3% of all compounds tested hit in one or more screens of this group. Unless noted, calls come from the whole dose curve; as a rule, active = well fitted curve in the direction sought with a large enough effect; inconclusive = small, poorly fitted or top-dose-only effect, or another doubt; inactive = no such curve, though single readings can be large; an effect the other way counts as inactive or inconclusive. % is set by controls: 0 for no effect and ±100 for the full control effect.

SMILES | Tau fluor counter | Tau fibril ThT | USP1 inh | FBPA coupling cs | Tau fibril FP
CCc1cc(/C(Cc2ccccn2)=N\O)c(O)cc1O | -19.5% | -12.4% | 3.2% | 5.0 | 7.9%
Cc1ccc(CSc2cn(CCNC(=O)c3cccs3)c3ccccc23)cc1 | 8.91µM*[quencher] | u | -21.3% | x | -6.3%
O=C1CCCC=C1[C@@H](O)CCOC(c1ccccc1)(c1ccccc1)c1ccccc1 | -9.1% | -4.1% | x | -0.6 | -4.8%
O=C1/C(=C/c2ccc(O)c(O)c2)Oc2cc(O)ccc21 | u | 14.1µM* | -19.9% | -6.9 | 3.9%
CCOc1ccc(NC(=O)c2ccc3c(c2)nnn3C2CCCC2)cc1 | -5.4% | -4.2% | -16.6% | x | -1.2%
O=[N+]([O-])c1cc(S(=O)(=O)N2CCCC2)ccc1NN=C1CCCCC1 | -3.0% | -3.3% | -3.1% | -0.9 | 3.8%
O/C=c1\ccc2cccc3nc(C(F)(F)F)nc1c23 | x | x | 22.4µM* | -13.0 | x
COc1cc(NCCCCCCN)c2ncccc2c1OC | x | x | 8.91µM* | x | x
Cc1c(Cl)sn(-c2ccc(Cl)cc2)c1=O | -20.4% | 14.1µM* | -2.7% | 6.8 | u
CC(C)(C)CCN1CCC(CN2CCNC(=O)C2=O)CC1 | x | x | -20.0% | x | x
O=[N+]([O-])c1ccccc1S(=O)(=O)N1CCN(Cc2cc3c(cc2O)OCO3)CC1 | 11.2µM*[quencher] | u | -9.9% | -3.9 | u
O=[N+]([O-])c1ccccc1N/N=C/c1c[nH]c2ccccc12 | 3.55µM*[quencher] | 3.16µM* | -11.4% | -6.2 | -15.1%
Cc1ccc(CNC(=O)c2ccc3c(=O)[nH]c4c(C(=O)NCC5CCCO5)sc(=S)n4c3c2)cc1 (centres undefined) | u | 8.91µM* | -15.6% | 3.8 | -2.9%
COc1ccc(N=N/C(=C\O)C(=O)c2ccco2)cc1 | u | 8.91µM* | -7.7% | 5.0 | 4.4%
CCN(CC)c1ccc(N)cc1S(=O)(=O)Nc1ccc(OC)cc1 | -14.6% | -8.3% | -10.9% | -2.4 | 11.8%
COc1cccc(CNC(=O)CCc2cn(Cc3ccccc3Cl)c3ccccc23)c1 | -15.3% | -4.6% | -10.6% | x | 5.7%
C/C(=N\Nc1ccc(S(N)(=O)=O)cc1[N+](=O)[O-])c1ccccc1O | -15.8% | u | -0.5% | -0.8 | 1.6%
O=C(/C=C/c1ccc(Cl)cc1)NC(=S)Nc1ccc(C(=O)O)cc1 | x | x | -27.9% | -2.2 | x
CCc1ccc(Oc2nc3c(C)cccn3c(=O)c2/C=C(\C#N)c2nc3ccccc3[nH]2)cc1 | -21.9% | u | u | x | 1.9%
CCOc1ccc(Cl)cc1C(c1c(C)[nH][nH]c1=O)c1c(C)[nH][nH]c1=O | x | x | -26.8% | 1.0 | x
CSC(=NS(=O)(=O)c1ccc(N)cc1)NS(=O)(=O)c1cccs1 | x | x | -23.3% | x | x
CCOc1ccccc1N1CCN(Cc2cccc(OC)c2OC)CC1 | 2.9% | -3.7% | -12.2% | -41.1* | 10.7%
O=C1C2CC=CCC2C(=O)N1c1ccc(N2CCN(c3ccccn3)CC2)c([N+](=O)[O-])c1 (centres undefined) | -28.2% | 14.1µM* | -24.3% | 2.2 | 2.5%
CCOC(=O)c1ccc(NC(=O)CCc2c(C)n(CC)c3cc(-c4ccccc4OC)nn3c2=O)cc1 | -6.2% | -14.6% | u | x | 3.8%
CCNC(=S)N1CCN(c2ccc([N+](=O)[O-])cc2)CC1 | -5.2% | 5.62µM* | -17.4% | 0.2 | 2.2%
SMILES | Tau fluor counter | Tau fibril ThT | USP1 inh | FBPA coupling cs | Tau fibril FP
Cc1ccc(C)c(NC(=S)NCc2ccc3[nH]c4c(c3c2)CCCC4)c1 | 12.6µM*[quencher] | u | -11.1% | 0.7 | u
COc1cc(CCNC2=CC(=O)c3ncccc3C2=O)ccc1O | x | x | 17.8µM* | x | x
CCOc1cc(/C=C2\SC(=S)N(NS(=O)(=O)c3ccccc3)C2=O)ccc1O | x | x | u | 9.6 | x
Cc1ccc(N/C=C/C(=O)c2sc(-c3ccccc3)nc2C)cc1 | -27.8% | 2µM* | u | 1.5 | -0.4%
CCOc1ccc(C2=Cc3cc(OC)c(OC)cc3C(=C(Cl)Cl)O2)cc1 | u | 17.8µM* | x | -8.6 | u
CN(C)c1ccc(/C=N/N2CCN(c3ccccn3)CC2)cc1 | -27.1% | 1.78µM* | -14.3% | 2.4 | 5.3%
COc1ccc(OC(C)C(=O)NCc2nc(-c3cccc(C)c3)no2)cc1 (centres undefined) | -12.1% | -8.9% | -2.5% | x | 2.3%
Oc1ccc(N=Nc2ccc(Br)cc2)c(O)c1 | u | 3.55µM* | -8.6% | 6.2 | 2.1%
Cn1c(N)c(C(=O)COC(=O)c2cc(-c3ccccc3)nc3ccccc23)c(=O)n(C)c1=O | u | -11.9% | x | 1.3 | u
CC(=O)NC1CC(=O)N(c2ccc3c(c2)OCCO3)C1 (centres undefined) | -3.6% | -0.6% | 11.8% | x | -18.1%
Cc1c(-c2nsc(NC(=O)c3cccs3)n2)nnn1-c1ccc(Cl)cc1 | 1.6% | u | 0.2% | x | u
CN(C)c1nc(C=C(C#N)C#N)c(Cl)n1-c1ccc(F)cc1 | -29.3% | 14.1µM* | -21.6% | 0.3 | u
Cc1ccc(N2C(=O)N(Cc3cc(=O)n4ccccc4n3)c3ccccc3S2(=O)=O)cc1Cl | u | -5.1% | 2.1% | x | u
O=C(O)/C=C\c1ccc(O)c(O)c1 | x | x | x | -1.9 | x
COC(CNC(=O)c1ccc2c3c(onc13)-c1ccccc1C2=O)OC | 15.8µM*[quencher] | 15.8µM* | 17.8µM* | -23.7 | u
Cc1ccc(NC(=O)C2CCN(C(=O)c3sc4nc[nH]c(=O)c4c3C)CC2)cc1F | -9.7% | 0.2% | -10.8% | x | -6.8%
O=C1c2ccccc2C2=Nc3ccccc3SC(c3cccc(F)c3)C12 (centres undefined) | 12.6µM*[quencher] | 12.6µM* | -15.4% | -2.5 | u
COC(=O)CCCC1=CC2=C(c3ccccc3)C(=O)C(C)(OC(=O)C3CCCC3)C(=O)C2=CN1C1CCCC1 (centres undefined) | -3.4%[11.6 µM] | u | -34.5% | -12.1 | -3.6%[11.6 µM]
COc1ccc(NC(=O)c2ccc(NCCCN3CCOCC3)c([N+](=O)[O-])c2)cc1 | -21.1% | 15.8µM* | -21.7% | 3.2 | 13.0%
Cc1ccc(NC(=O)CSc2nc3ccccc3c(=O)[nH]2)cc1[N+](=O)[O-] | x | x | 2.2% | x | x
N#Cc1nc(-c2cccs2)oc1NCc1ccc(Cl)cc1 | 17.8µM*[quencher] | -10.0% | -5.4% | -0.2 | u
Cn1c(N/N=C/c2c[nH]c3ccccc23)nc2ccccc21 | 15.8µM*[quencher] | 4.47µM* | -20.4% | -0.5 | 5.7%
CCN1C(=O)/C(=C/C=C2\C=CN(CC)c3ccccc32)SC1=S | u | 2.24µM* | u | -35.7* | u

Screening results as filed in PubChem.
